Screens deposited in PubChem BioAssay by National Center for Advancing Translational Sciences (NCATS).
B2AR arrestin – qHTS assay of beta-arrestin-biased ligands of beta2-adrenergic receptor | Beta-2 adrenergic receptor (Homo sapiens), P07550 | beta-arrestin recruitment to beta2AR, cell-based reporter | Potency, µM (titrated, usually from 46.1 µM), for the others: at the highest dose activation, most hits filed as activators | 330,000 compounds, 0.02% hits;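 also: potency is read from the fitted curve at half-maximal effect; 0% = DMSO controls and full agonism = EC100 isoproterenol or metaproterenol; nearly all actives have a fitted effect of over 65% in size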
Epigenetic derep – Quantitative High-Throughput Screen for Regulators of Epigenetic Control; murine LDR cells, GFP reporter derepression, 30 h; Potency, µM (highest dose often 53.9 µM), for the others: at the top dose GFP activation, actives largely listed as activators; 280,000 compounds, 0.2% hits; also: potency is read from the fitted curve at half-maximal effect; % of control where 0% means no effect; nearly all actives have a fitted effect of over 60% in size
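GFP-positive cell count by laser-scanning cytometry (objects 20–120 um) after 30 h, 37 C compound exposure of murine LDR cells; reporter is CMV-GFP integrated at a silenced locus, inducible by HDAC or DNMT inhibitors.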
PI4K2A inh – qHTS for small molecular inhibitors of PI4K2A; AID 1346378, 2018; Phosphatidylinositol 4-kinase type 2-alpha (Homo sapiens), Q9BTU6; activity change, negative = inhibition, % at 76.9 µM; 420,000 compounds, 0.13% hits; purified PI4K2A, ADP-Glo luminescence, 1 h; active compounds read low; in the data active = activity change below about -50%; inconclusive = mostly about -30% to -49%;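 also: -100% = wells without enzyme as full effect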
Target sequence (Q9BTU6 whole entry, looked up): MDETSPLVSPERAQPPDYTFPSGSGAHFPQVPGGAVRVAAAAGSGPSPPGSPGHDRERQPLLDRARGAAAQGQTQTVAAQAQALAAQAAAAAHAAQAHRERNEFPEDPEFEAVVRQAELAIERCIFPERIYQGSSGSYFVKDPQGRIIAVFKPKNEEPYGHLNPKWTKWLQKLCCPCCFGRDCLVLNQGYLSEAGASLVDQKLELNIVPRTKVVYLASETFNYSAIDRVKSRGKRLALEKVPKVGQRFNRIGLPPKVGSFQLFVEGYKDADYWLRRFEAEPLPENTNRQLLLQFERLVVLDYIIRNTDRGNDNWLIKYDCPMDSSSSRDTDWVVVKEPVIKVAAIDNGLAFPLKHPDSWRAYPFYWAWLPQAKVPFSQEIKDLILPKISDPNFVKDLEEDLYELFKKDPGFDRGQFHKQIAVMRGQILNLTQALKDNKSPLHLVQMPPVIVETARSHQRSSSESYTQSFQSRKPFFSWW
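ADP-Glo luminescence measured ADP generated by PI4K2A enzyme (4 ug/mL before mixing) with 1.2 mM PI substrate (pre-mix) and 300 microM ATP (pre-mix). Tris pH7.5 buffer with MgCl2, Triton X-100; 1 h reaction at ambient temperature.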
Pin1 inh – qHTS Assay to Find Inhibitors of Pin1. Peptidyl-prolyl cis-trans isomerase NIMA-interacting 1 (Homo sapiens), Q13526. Pin1 FP peptide displacement, HiFluor488, 10 min. Potency, µM (highest dose often 115 µM), for the others: at the top dose activity, negative = inhibition, most hits filed as inhibitors. 390,000 compounds, 0.009% hits; active = well fitted inhibition curve with a large enough effect in the polarisation, with a control signal flat, not every such curve was filed as active; inconclusive = small, poorly fitted or top-dose-only effect, or effect the other way, or a change in a side signal; inactive = no such curve, though single readings can be large or run the other way; the % refers to the polarisation; also: potency is read from the fitted curve at half-maximal effect; % is scaled to controls: 0 for no effect and ±100 for the full control effect
Target sequence (Q13526 whole entry, looked up): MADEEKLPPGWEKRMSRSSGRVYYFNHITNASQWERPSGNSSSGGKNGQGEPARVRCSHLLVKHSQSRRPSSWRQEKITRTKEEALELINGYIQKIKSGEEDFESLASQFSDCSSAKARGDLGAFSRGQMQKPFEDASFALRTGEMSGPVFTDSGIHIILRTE
p53 reactivator – qHTS assay for re-activators of p53 using a Luc reporter; Potency, µM (doses to about 92.2 µM), inactives show at the highest dose activity change, positive = activation, hits mostly activators; 320,000 compounds, 0.063% hits; H1299 p53-A138V BP100-luciferase reporter, luminescence, 24 h; also: potency is read from the fitted curve at half-maximal effect; % of control where 0% means no effect; nearly all actives have a fitted effect of over 45% in size
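p53-null H1299 cells stably carrying temperature-sensitive p53-A138V and a BP100-luciferase reporter were pinned with compounds (4-point, 1:5 series) and held 24 hrs at 37 deg C. Luminescence was read 10 min after detection reagent.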
Giardia kill – Small Molecules that selectively kill Giardia lamblia: qHTS. 340,000 compounds, 0.15% hits. activity change, % at 7.66 µM, hits read low. Giardia lamblia trophozoite viability; in the data active = activity change below about -80%; inconclusive = between about -30% and that limit;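 also: parasites exposed to compound for two days anaerobically before the ATP read; % is scaled to controls: 0 for no effect and ±100 for the full control effect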
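Giardia trophozoites, 100 cells per well, were exposed to compounds for 48 hrs at 37 deg C under anaerobic conditions; viability was then read as ATP content by bioluminescence after 15-30 min at room temperature.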
* = called active by the depositor; u = inconclusive; x = no result given. In the library only some 0.44% were active in any assay of this set; here they are far more common. Unless noted, calls follow the shape of the dose curve; as a rule, active = well fitted curve in the direction sought with a large enough effect; inconclusive = small, poorly fitted or top-dose-only effect, or another doubt; inactive = no such curve, though single readings can be large; an effect the other way counts as inactive or inconclusive.

SMILES | B2AR arrestin | Epigenetic derep | PI4K2A inh | Pin1 inh | p53 reactivator | Giardia kill
O=S(=O)(c1ccc2c(c1)OCCO2)N1CCN(S(=O)(=O)c2cccs2)CC1 | x | x | x | 1% | x | x
COc1ccc(OCC(O)CNC(C)c2ccccc2)cc1 (stereo not drawn) | 1% | x | 2 | -8% | -3% | -9
CC(=O)Nc1sc2c(c1-c1nc3ccccc3s1)CCS(=O)(=O)C2 | x | x | x | 17% | x | x
COc1ccc(C(=O)N(Cc2ccccc2)Cc2ccccc2)cc1COc1ccc(NC(C)=O)cc1 | x | x | x | 2% | x | x
O=C1c2ccccc2C(=O)N1c1cccc2ncccc12 | x | x | x | -12% | x | x
COc1ccccc1NC(=O)c1ccc([N+](=O)[O-])o1 | x | x | -7 | -1% | x | -96*
COc1ccc(C2Nc3ccccc3C(=O)N2Cc2ccccc2)cc1COc1cccc(C)c1 (stereo not drawn) | x | x | x | 26% | x | x
NCCC(=O)Nc1cccc(-c2nn3c(=O)cc(N4CCNCC4)nc3s2)c1 | x | x | x | 1% | x | x
O=C1SCCN1N=Cc1ccc([N+](=O)[O-])o1 | x | x | 1 | -9% | x | -85*
Cc1c(N)cccc1C(F)(F)F | x | x | 2 | x | x | x
CC(C)CNC(=S)NC(=O)c1ccc([N+](=O)[O-])cc1 | -1% | 0% | -6 | 0% | 28% | 2
O=C(Nc1ncc([N+](=O)[O-])s1)c1ccc2c(c1)OCO2 | -1% | x | u | u | -16% | -95*
O=C1c2cccc3c(N4CCCCC4)ccc(c23)C(=O)N1c1cccc(O)c1 | -1% | 11µM* | 3 | u | 10% | -1
CCCCCCC[C@@H](C/C=C/CCC(=O)N(C)C/C(=C/Cl)C/C(=C\C(=O)N1C[C@H](O)CC1=O)OC)OC | 6% | x | -2 | u | -2% | -11
CCCCCCCC(=O)[O-].CCCCCCCC(=O)[O-].[Zn+2] | x | x | -10 | x | x | x
CCn1c(=O)c2sccc2n(CC(=O)NCCC2=CCCCC2)c1=O | 0% | x | 4 | -6% | 3% | -2
O=C(Nc1ccc2[nH]c(=O)[nH]c2c1)c1ccc([N+](=O)[O-])o1 | 2% | x | -11 | -13% | -37% | 11
CCCOc1ccc(CCC(=O)N/N=C/c2ccc([N+](=O)[O-])o2)cc1 | -1% | 2% | -1 | 6% | 3% | -88*
CCN1CCc2c(sc(NC(=O)c3ccc(S(=O)(=O)N4CCCC4)cc3)c2C(=O)NC)C1 | 0% | x | 7 | 19% | 35µM* | 8
c1ccc(-c2cn3nc4c(nc3n2)CCCC4)cc1 | 0% | 13% | -52* | u | -13% | u
CCN1C/C(=C/c2cccs2)c2nc3ccccc3c(C(=O)O)c2C1 | -1% | -1% | 0 | u | -2% | 4
Nc1ncnc2c1ncn2C1CCCC1 | 0% | -1% | -65* | 3% | -7% | 8
Cc1cc(C(=O)N/N=C/c2ccc([N+](=O)[O-])s2)c2ccccc2n1 | 0% | x | 1 | 13% | u | -95*
CCN(CC)c1ccc2cc(-c3nc(-c4ccc(Cl)cc4Cl)cs3)c(=O)oc2c1 | x | 2.8µM* | -2 | u | x | x
CCCC(=O)NC(c1ccccc1OC)c1ccc2cccnc2c1O (stereo not drawn) | u | 7.1µM* | 4 | -5% | 12% | -4
SMILES | B2AR arrestin | Epigenetic derep | PI4K2A inh | Pin1 inh | p53 reactivator | Giardia kill
CC(/C=C1\SC(=S)N(CCCC(=O)Nc2ccc(C(=O)O)c(O)c2)C1=O)=C\c1ccccc1 | x | 0% | -3 | 54µM* | u | -5
O=C(N/N=C/c1ccc([N+](=O)[O-])s1)C(O)c1ccccc1 (stereo not drawn) | -2% | 3% | -5 | 2% | u | u
Cc1oc(-c2ccccc2)nc1CCC(=O)c1ccc(CC2SC(=O)NC2=O)cc1 (stereo not drawn) | x | x | 0 | x | x | x
COc1ccccc1-c1nc(-c2ccccn2)no1 | 0% | -4% | -64* | 0% | -8% | u
Cc1cc2cc(C#N)c(SCC(=O)Nc3nonc3C)nc2cc1C | -1% | x | 5 | 18% | 7% | 4
Cc1nonc1C(=O)N/N=C/c1ccc(O)c(O)c1 | 0% | -2% | -62* | -6% | u | -6
COc1cc(N)c2ncccc2c1SC | x | x | -11 | x | x | x
CCOc1ccc(NC(=O)Cn2cc(C(=O)c3ccc(OCC)cc3)c(=O)c3cc4c(cc32)OCCO4)cc1 | x | 20µM* | 1 | 27% | x | x
Cc1cc(C(=O)Nc2ccc3ccccc3c2)c(C)o1 | 0% | x | -1 | -3% | 25µM* | -11
COc1cc(OC)nc(O[C@H](C(=O)O)C(OC)(c2ccccc2)c2ccccc2)n1 | x | x | 1 | x | x | x
O=c1c2ccc([N+](=O)[O-])c3cccc(c32)c2nc3ccccc3n12 | 0% | 5% | x | x | 2% | x
CCN(CC)c1ccc2cc(-c3nnc(-c4ccccc4)o3)c(=O)oc2c1 | 0% | 3.2µM* | 3 | u | u | -4
CCC(=O)O[C@]1(C(=O)COC)[C@@H](C)C[C@H]2[C@@H]3CCC4=CC(=O)C=C[C@]4(C)C3(F)[C@@H](O)C[C@@]21C (stereo partly drawn) | x | x | 0 | x | x | x
CN(C)c1ccc(/C=C/c2ccc3ccccc3[n+]2C)cc1 | -1% | 2% | u | 77% | u | -18
Cc1ccc([N+](=O)[O-])cc1N/C=C1\CCCCC1=O | -1% | 3.5µM* | -3 | u | 9% | -19
Cc1ccccc1NC(=O)N1CCCC(c2nc(-c3ccc(C(C)C)cc3)no2)C1 (stereo not drawn) | 0% | -1% | 5 | -1% | 45µM* | -13
Oc1cccc(-c2nnc(-c3cccc(O)c3)nn2)c1 | x | x | -66* | -3% | x | -80*
COc1ccccc1N=c1oc2cc(O)ccc2cc1C(N)=O | 0% | -1% | -52* | 67% | u | -4
S=C(Nc1ccc(Cl)cc1)c1nc2ccccc2s1 | 0% | -1% | -7 | -2% | 11% | 0
CC(=O)O[C@@H]1CC2C3CCc4cc(OC(=O)c5ccccc5)ccc4C3CCC2(C)[C@H]1OC(C)=O (stereo partly drawn) | x | x | 3 | x | x | x
Cc1cc2ccccn2c1C(=O)c1ccc([N+](=O)[O-])cc1[N+](=O)[O-] | 0% | x | -6 | -5% | 12% | -86*
COc1ccc(NC(=O)NC(C)(C(F)(F)F)C(F)(F)F)cc1 | 0% | 3% | 1 | 1% | 1% | -17
CC1=NN(c2cccc([N+](=O)[O-])c2)C(=O)C1 | 0% | 0% | -50* | -9% | -3% | -21
CCS(=O)(=O)c1ccc(N=Nc2ccc(O)c3ncccc23)c(OC)c1 | 0% | 3.5µM* | -14 | -4% | -1% | 18
O=C(/C=C/c1ccc([N+](=O)[O-])s1)N1CCN(c2ccccc2)CC1 | 0% | x | -1 | -1% | 11% | u
